Hits are enriched below; roughly 3.2% of the tested compounds scored in any of these assays.
14-3-3 Bad PPI – disrupts binding of bovine 14-3-3 zeta to phospho-Bad peptide | P63103 | 220,000 tested, 0.71% active | TR-FRET 14-3-3zeta/Dy647-pBad peptide displacement, 1 h | inhibition, % at 21.7 µM;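 active = inhibition above about 70%, limit read from the data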;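 note: 0% = full 14-3-3 plus peptide FRET controls and 100% = background without 14-3-3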
p47phox inh – p47phox (human) inhibition. P14598. p47phox/p22phox peptide binding, fluorescence polarization, 2 h. inhibition, % at 24.7 µM. 220,000 tested, 0.53% active. AID 1274;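 active = inhibition above about 30%, limit read from the data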;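 note: 0% = p47phox with labelled peptide and 100% = labelled peptide alone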
Target sequence (P14598 whole entry, looked up): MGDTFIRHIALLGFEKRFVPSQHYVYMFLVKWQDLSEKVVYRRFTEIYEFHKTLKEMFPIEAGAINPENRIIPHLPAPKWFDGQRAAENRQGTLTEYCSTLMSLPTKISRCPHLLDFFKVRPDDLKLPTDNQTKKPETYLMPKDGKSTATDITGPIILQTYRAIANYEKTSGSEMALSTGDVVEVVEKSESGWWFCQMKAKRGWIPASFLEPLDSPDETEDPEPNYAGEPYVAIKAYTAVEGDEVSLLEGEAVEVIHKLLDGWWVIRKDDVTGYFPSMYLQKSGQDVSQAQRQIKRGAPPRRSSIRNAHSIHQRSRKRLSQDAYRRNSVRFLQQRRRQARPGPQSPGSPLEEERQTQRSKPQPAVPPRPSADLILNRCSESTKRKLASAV
Mcl1 Bid PPI – disrupts binding of human Mcl-1 to Bid peptide; inhibition, % at 21.7 µM; Q07820; TR-FRET Mcl-1/Bid-Dy647 peptide binding, 1536-well; 220,000 tested, 0.97% active;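 active = compounds that cut the binding signal by more than half at the single screening dose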;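 note: His-tagged Mcl-1 with europium anti-His antibody binding Bid BH3 peptide; 0% = Mcl-1 plus peptide wells and 100% = peptide-only wells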
Mcl1-Noxa inh – Mcl-1/Noxa interaction inhibition. 220,000 tested, 1.5% active. TR-FRET Mcl-1/Noxa peptide binding, 2 h. inhibition, % at 21.7 µM. Q07820;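 active = compounds that cut the protein-peptide binding signal by more than 50% relative to plate controls in a single-dose test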;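 note: His-tagged Mcl-1 with rhodamine Noxa BH3 peptide and terbium anti-His antibody; 0% = Mcl-1 plus Noxa peptide wells and 100% = peptide-only wells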
Bim-Mcl-1 – human Bim-Mcl-1 interaction inhibition | Q07820 | 190,000 tested, 0.1% active | Bead-based flow cytometry, Bim peptide-Mcl-1 binding | inhibition, % at 10 µM | AID 1009; in the data active = inhibition above about 40%;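 note: 0% = no compound tracer wells and 100% = peptide blocker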
Numbers without * were called inactive; . = no result given; ! = repeats disagree; [ ] = remark or other dose.

SMILES	14-3-3 Bad PPI	p47phox inh	Mcl1 Bid PPI	Mcl1-Noxa inh	Bim-Mcl-1
CC(=O)c1ccc(NC(=O)CO/N=C(\C)c2cccs2)cc1	-10	-11	-7	10	-4
O=C(NC(=S)Nc1cccc(S(=O)(=O)NC2=NCCC2)c1)c1cc(-c2ccco2)nc2ccccc12	-3	-31	-47	65*	.
Cc1cccc(-c2cc(C(=O)NCCCn3ccnc3)c3ccccc3n2)c1	-3	-9	-27	5	-2
Cc1ccc(NCc2cccnc2)cc1	71*	15	23	34	1
O=C(CCCSc1ccccc1)Nc1nc(-c2ccco2)c(-c2ccco2)s1	-2	-93	-6	52*	-1
COc1ccccc1N1CCN(/N=C/C(Cl)=C/c2ccccc2)CC1	-7	-2	34	11	.
O=C(Nc1ccc(-c2csc(Nc3ccccc3)n2)cc1)c1cc([N+](=O)[O-])cc(C(F)(F)F)c1	-5	35*	-70	6	.
O=C(O)c1ccccc1N/N=C/c1cc(Br)cc(Br)c1O	32	-34	20	83*	.
O=C(O)c1cc(-c2ccco2)nn1-c1ccc(Cl)cc1	69	-21	-13	81*	-2
Cc1ccc(Cl)cc1N1CCN(C(=O)c2ccc3nc[nH]c3c2)CC1	-1	123*	-9	21	-4
COc1cc(/C=C(\C#N)c2nc(-c3cc4ccccc4oc3=O)cs2)ccc1O	62	7	64*	59*	-1
Cc1cc([N+](=O)[O-])nn1CC(=O)NCc1nc2ccccc2[nH]1	-6	41*	-4	-4	0
O=[N+]([O-])c1cccnc1N/N=C/c1ccccc1O	-5	-14	-27	32	-2
Cc1cccc(NC(=O)C2CCN(c3nc(C)cc(C)n3)CC2)c1	-8	-18	94*	-14	3
CC(C)c1ccc(C(=O)NC(=S)Nc2ccc3[nH]c(=O)[nH]c3c2)cc1	0	-5	-15	4	.
Cc1ccc(N2NC(=O)/C(=C\c3cc4c(cc3[N+](=O)[O-])OCO4)C2=O)cc1C	-19	-2	5	100*	1
CSc1ccc(NC(=O)NCCCN2CCN(c3ccccc3F)CC2)cc1	-4	3	-48	58*	0
O=C(CN1CCCCCC1)Nc1ccc(F)c(F)c1	72*	-17	47	26	-5
COc1cccc(-c2csc(N3CCN(C(=S)Nc4cccc(Cl)c4)CC3)n2)c1	-31	-34	89*	-5	0
Cc1ccc(-c2cc(C(=O)NCCCn3ccnc3)c3cc(Br)ccc3n2)o1	-6	-12	34	76*	0
CCOC(=O)c1c(N2C(=O)CC(Sc3ccccc3C(=O)O)C2=O)sc2c1CCCC2 (centres undefined)	-14	-13	-12	25	2
COc1cc(C=Nc2cccc(C)c2)c(O)c([N+](=O)[O-])c1	-6	1	-81	39	53*
O=C(/C=C/c1cccc(Br)c1)N1CCN(c2ccccn2)CC1	-6	-2	-8	6	0
Cc1nc2sc(C(=O)Nc3ccccc3Cc3ccccc3)c(C)c2c(=O)[nH]1	5	3	2	-1	.
COc1cc(NC(=O)c2ccc(Cl)cc2Cl)ccc1NC(=O)c1cccs1	2	-9	-54	-2	.
SMILES	14-3-3 Bad PPI	p47phox inh	Mcl1 Bid PPI	Mcl1-Noxa inh	Bim-Mcl-1
COc1ccc(C(=O)/C=C/c2ccc(N3CCCCC3)c([N+](=O)[O-])c2)c(OC)c1	-6	-2	-11	5	-2
Cc1cc(C)c2c(=O)n(CC(=O)Nc3ccc(Br)c(C)c3)sc2n1	19	15	-48	38	.
COC(=O)c1cc(Br)ccc1NC(=O)Nc1ccccc1	-1	-22	-5	73*	-6
COC(=O)c1ccc(C2c3c(n[nH]c3C)C(=O)N2c2ccc(C)cc2)cc1 (centres undefined)	2	-3	-8	8	0
O=C(N/C=C/c1ccco1)NCc1ccccc1	6	-30	-65	64*	0
O=C(/C=C/c1cccc(Cl)c1)NCc1ccccc1	-3	-3	4	-8	5
CC1(C)CC(=O)C2=C(C1)OC(N)=C(C#N)C2c1cc2c(cc1[N+](=O)[O-])OCO2 (centres undefined)	-17	25	-49	25	-6
Cc1ccc(S(=O)(=O)Nc2cc(C)c(O)cc2C)cc1	-1	0	-29	23	1
O=C(NC1CCSC1)c1cccc(Cl)c1 (centres undefined)	-4	-6	-10	-15	.

High-throughput results deposited in PubChem BioAssay by several laboratories.
